Here are results for 40 sequences from the supplement of paper PMC10338343.

± gives the standard deviation.

For this assay, the system named is EfPiwi piRISC loaded with piRNA #1 (26 nt). The experiment in a line: pre-steady-state target cleavage rate (min^-1); auxiliary factor: 500 nM Ephydatia muelleri Gtsf1; guide: piRNA #1 5'p-UGAGGUAGUAGGUUGUAUAGUAUCCA; MIWI and MILI are mouse PIWI proteins and EfPiwi is from a freshwater sponge; tags in brackets are library labels; higher = faster piRNA-guided slicing of the target. A digest of the protocol: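 A transcribed, DNA-blocked target RNA library (0.1 nM) and 1 nM active affinity-purified piRISC bearing one synthetic guide were incubated in HEPES–potassium acetate buffer at 33 °C for 0–8 or 0–960 min, either with or without 500 nM GTSF1 partner protein. Uncleaved targets were sequenced, normalised to depth and to weakly complementary targets, and pooled over three trials, with k3 capped at 0.0001 min^-1. The pre-steady-state cleavage rate was derived with a burst-and-steady-state fit.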
Take GGAGACGAUACUAUACAACCUUCUAGCUCA: the “pre-steady-state target cleavage rate” value is 0.00455 ± 0.0027.
As for GGAGACGAUACUAUACAACCUAGUACGUCA, the “pre-steady-state target cleavage rate” value worked out at 0.00328 ± 0.0016.
Next, GGAGUGGAUACUAUACAAGCUACUACCACA: 0.0039 ± 0.0017; GGAGACCUAACUAUACAACCUACUUCCUGA: 0.00376 ± 0.0037; GGAGAGGAUACUAUACAACCUAGAACCUCA: 0.00379 ± 0.0022.
Next, GGAGAGGAUACUAUAGCAACCUACUACCUCA: 0.0429 ± 0.019; GGAGUGGAUACUAUACAAUCCUACUACCUCA: 0.0124 ± 0.0065.
Take GGAGACCAUACUAUACAACCCUACUACCUCA: the “pre-steady-state target cleavage rate” value worked out at 0.00693 ± 0.0035.
For GGAGACCUAUGAUCACAACCUACUACCUCA, the “pre-steady-state target cleavage rate” value was determined as 0.00429 ± 0.0038.
In the case of GGAGACCUUACUAUACAACCCUACUACCUCA, the “pre-steady-state target cleavage rate” value amounted to 0.00411 ± 0.0037.
Next, GGAGACGAUACUAUACAACCUUCUACGUCA: 0.00448 ± 0.0019; GGAGAGGGAUACUAUACAACCUACUACCUCA: 0.0946 ± 0.037; GGAGACGUACUAUACAACCUACUACCUCA: 0.0561 ± 0.022.
As to GGAGUGGAUACUAUACAUCCUACUUCCUCA, the “pre-steady-state target cleavage rate” value was determined as 0.00326 ± 0.0017.
Consider GGAGACCAUACUAUACAACGCUACUACCUCA, for which the “pre-steady-state target cleavage rate” value is 0.0082 ± 0.0044.
Next, GGAGACCUAACUAUACAAGCUACUACCUCA: 0.00482 ± 0.0028; GGAGACCAUACUAUACACACCUACUACCUCA: 0.00511 ± 0.0031; GGAGAGGAUACUAUACAACCUUACUACCUCA: 0.00845 ± 0.0045.
For the sequence GGAGUGGAUAGUAUACAACCUACUACGUCA, the “pre-steady-state target cleavage rate” value was found to be 0.00277 ± 0.0018.
Next, GGAGACCUAUCUAUACAACCUACUACCCCA: 0.00444 ± 0.0032; GGAGUGGAUACUAUACAACCUAGUACGUCA: 0.00381 ± 0.0014; GGAGAGGAAACUAUACAACCAACUACCUCA: 0.00523 ± 0.0026.
As for GGAGACCUAACUAUACAUCCUACUACCUGA, the “pre-steady-state target cleavage rate” value amounted to 0.00344 ± 0.0029.
As for GGAGACCAAACUAUACAACCUUCUACCUCA, the “pre-steady-state target cleavage rate” value is 0.00406 ± 0.0026.
On to GGAGACCUUACUAUACAAACCUACUACCUCA, for which the “pre-steady-state target cleavage rate” value was 0.0103 ± 0.0047.
The same measure for GGAGACCAUACUAUACAACCUAGAUCCUCA: 0.00423 ± 0.0039; for GGAGAGGAAACUAUACAACCUACUUCCUCA: 0.00302 ± 0.0017.
In the case of GGAGAGGUUACUAUACAACCUACUAGCUCA, the “pre-steady-state target cleavage rate” value was determined as 0.00306 ± 0.0015.
As for “GGAGAGGAUACUAUACAACCUACUACCUCG [g2:g25:cont:t1G]”, the “pre-steady-state target cleavage rate” value was 0.143 ± 0.048.
Next, GGAGACCUAUGAUAUGUACCUAUUACCUCA: less than 0.0001; GGAGUGGAUACUAUACAACUCUACUACCUCA: 0.00493 ± 0.003; GGAGACGACACUAUACAACCUACUACCUCA: 0.114 ± 0.038.
Regarding GGAGACGAUACUAUACAACCUAGUACCACA, the “pre-steady-state target cleavage rate” value came to 0.00488 ± 0.0029.
Next, GGAGUGGAUACUAUUCAACGUACUACCUCA: 0.00373 ± 0.0014; GGAGACGAUACUAACAACCUACUACCUCA: 0.00704 ± 0.0045.
Regarding GGAGACCUAUGAUAUGUACCUACAUACCUCA, the “pre-steady-state target cleavage rate” value is less than 0.0001.
Next, GGAGACCUAUGAUAAGAACCUACUACCACA: less than 0.0001.
Next, GGAGACCUAUGAUAACAAGGAACUACCUCA: less than 0.0001.
Next, GGAGUGGAUACUAUACAACCUUCUAGCUCA: 0.00376 ± 0.0018; GGAGUGGAUACUAUACAACCUAGUACCACA: 0.0035 ± 0.0016.
